“And” between values parts separate entries of the source, which are not always exact repeats. Equal values may be shown once. Some structures have more than one record in an assay (separate samples or runs), and their calls can disagree. The source made the active and inactive calls. Rule for the calls: active = hit-call score of the fitted dose curve at least 0.9, where 1 is the maximum; inactive = score below 0.9.

Read-out in one experiment: Basic fibroblast growth factor (bFGF), FGF2 (gene 2247)
As to the kind of experiment: BSK_MyoF_bFGF: BioMAP Diversity Plus: MyoF Assay for Basic fibroblast growth factor (bFGF) Biomarker Activity (AID 2284246). As to conditions: primary human lung fibroblasts. In short, it runs like this:
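Human lung fibroblast cultures were dosed and measured 24 h later in 96-well format. bFGF biomarker levels quantified by ELISA, with activity fitted in the positive direction against DMSO.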
Take `O=S(=O)(OCC(F)F)C(F)(F)F`: the result was inactive.

`CCCCCCCCC(F)(F)C(F)(F)C(F)(F)C(F)(F)C(F)(F)C(F)(F)F`: the result was inactive.

Consider `C=CC(F)(F)C(F)(F)C(F)(F)C(F)(F)C(F)(F)C(F)(F)C(F)(F)C(F)(F)F`, for which the outcome was inactive.

Turning to `COC(=O)CCC(F)(F)C(F)(F)C(F)(F)C(F)(F)F`, the result was inactive.

Regarding `CC(C)(C)C(=O)CC(=O)C(F)(F)C(F)(F)C(F)(F)F`, the outcome was inactive.

Turning to `FC(F)(F)C(F)(F)CNCC(F)(F)C(F)(F)F`, the outcome was inactive.

On to `O=P(O)(O)OCCC(F)(F)C(F)(F)C(F)(F)C(F)(F)C(F)(F)C(F)(F)F`, for which the result was inactive.

With `CCCCNc1ccccc1`, the outcome was inactive.

In the case of `FC1CC(F)(F)C(F)(F)C1(F)F` (stereo not drawn), the outcome was inactive.

On to `FC(F)(F)C(F)(F)C(F)(F)N(C(F)(F)C(F)(F)C(F)(F)F)C(F)(F)C(F)(F)C(F)(F)F`, for which the result was inactive.

Regarding `OCC(F)(F)C(F)(F)C(F)(F)C(F)(F)C(F)(F)C(F)F`, the outcome was inactive.

For `C=CC(=O)OCC(F)(F)C(F)(F)C(F)(F)C(F)(F)COC(=O)C=C`, the AC50 is 18.2 µM (active) and 14.5 µM (active).

On to `CCc1c(Br)c(Br)c(Br)c(Br)c1Br`, for which the outcome was inactive.

Consider `Nc1ccc([N+](=O)[O-])cc1O`, for which the result was inactive.

As to `O=C(O)C(F)(F)C(F)(F)C(F)(F)C(F)(F)C(F)(F)C(F)(F)C(F)(F)C(F)(F)Cl`, the outcome was inactive.

With `O=C(O)C(F)(F)C(F)(F)F`, the result was inactive.

On to `N=C(N)C(F)(F)C(F)(F)C(F)(F)C(F)(F)C(F)(F)C(F)(F)C(F)(F)F`, for which the outcome was inactive.

Read-out in a further experiment: Collagen IV, COL4A1 (gene 1282)
As to the kind of experiment: BSK_MyoF_CollagenIV: BioMAP Diversity Plus: MyoF Assay for Collagen IV Biomarker Activity (AID 2284247). As to conditions: primary human lung fibroblasts. In short, it runs like this: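 Primary human lung fibroblasts (MyoF system) dosed 24 h; Collagen IV measured by ELISA. Activity fitted in positive direction against DMSO; cytotoxicity tracked by SRB total-protein staining in parallel cultures.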
With `CC(CCl)OP(=O)(OC(C)CCl)OC(C)CCl` (stereo not drawn), the result was inactive.

As for `OCCCC(F)(F)C(F)(F)C(F)(F)F`, the result was inactive.

Take `O=C(O)C(F)(F)C(F)(F)OC(F)(F)F`: the outcome was inactive.

Consider `OCC(F)(F)C(F)(F)C(F)(F)C(F)F`, for which the outcome was inactive.

With `O=C(CC(=O)C(F)(F)C(F)(F)F)C(F)(F)F`, the outcome was inactive.

As to `O=C(Cl)C(F)(F)C(F)(F)C(F)(F)C(F)(F)C(F)(F)C(F)(F)C(F)(F)C(F)(F)F`, the AC50 is 18.7 µM (active) and 20.4 µM (active) and 21.3 µM (active).

Turning to `C=C(C)C(=O)OCC(F)(F)C(F)(F)C(F)(F)F`, the result was inactive.

As to `FC(F)(F)C(F)(F)C(F)(F)C(F)(F)C(F)(F)C(F)(F)CCS`, the result was inactive.

For the compound `FC(F)(F)C(F)(F)C(F)(F)C(F)(F)C(F)(F)C(F)(F)C(F)(F)C(F)(F)CCS`, the result was inactive.

Consider `OCCCC(F)(F)C(F)(F)C(F)(F)C(F)(F)C(F)(F)C(F)(F)C(F)(F)F`, for which the AC50 was 49.5 µM (active) and 48.3 µM (active).

For the compound `CCO[Si](CCC(F)(F)C(F)(F)C(F)(F)C(F)(F)C(F)(F)C(F)(F)F)(OCC)OCC`, the result was inactive.

For the compound `FC(F)(F)C(F)(F)C(F)(F)CI`, the outcome was inactive.

In the case of `O=S(=O)(O)C(F)(F)C(F)(F)C(F)(F)C(F)(F)C(F)(F)C(F)(F)C(F)(F)F`, the outcome was inactive.

On to `O=C(O)C(F)(F)C(F)(F)C(F)(F)C(F)(F)F`, for which the result was inactive.

`O=C(O)C(F)(F)C(F)(F)C(F)(F)F`: the outcome was inactive.

On to `FC(F)(F)C(F)(F)C(F)(F)C(F)(F)C(F)(F)C(F)(F)C(F)(F)C(F)(F)F`, for which the result was inactive.

For `FC(F)(F)C(F)(F)C(F)(F)C(F)(F)CCI`, the result was inactive.

`CCCCCCCOC(=O)c1ccccc1C(=O)OCCCCCCC`: the outcome was inactive.

Turning to `O=S(=O)(OCC(F)F)C(F)(F)F`, the result was inactive.

With `CCCCCCCCC(F)(F)C(F)(F)C(F)(F)C(F)(F)C(F)(F)C(F)(F)F`, the outcome was inactive.

As to `C=CC(F)(F)C(F)(F)C(F)(F)C(F)(F)C(F)(F)C(F)(F)C(F)(F)C(F)(F)F`, the result was inactive.

Consider `COC(=O)CCC(F)(F)C(F)(F)C(F)(F)C(F)(F)F`, for which the result was inactive.

For `CC(C)(C)C(=O)CC(=O)C(F)(F)C(F)(F)C(F)(F)F`, the result was inactive.

`FC(F)(F)C(F)(F)CNCC(F)(F)C(F)(F)F`: the result was inactive.

With `O=P(O)(O)OCCC(F)(F)C(F)(F)C(F)(F)C(F)(F)C(F)(F)C(F)(F)F`, the result was inactive.

`CCCCNc1ccccc1`: the result was inactive.

Turning to `FC1CC(F)(F)C(F)(F)C1(F)F` (stereo not drawn), the outcome was inactive.

As to `FC(F)(F)C(F)(F)C(F)(F)N(C(F)(F)C(F)(F)C(F)(F)F)C(F)(F)C(F)(F)C(F)(F)F`, the outcome was inactive.

For the compound `OCC(F)(F)C(F)(F)C(F)(F)C(F)(F)C(F)(F)C(F)F`, the outcome was inactive.

Regarding `C=CC(=O)OCC(F)(F)C(F)(F)C(F)(F)C(F)(F)COC(=O)C=C`, the AC50 is 12.4 µM (active) and 14.3 µM (active).

On to `CCc1c(Br)c(Br)c(Br)c(Br)c1Br`, for which the outcome was inactive.

For the compound `Nc1ccc([N+](=O)[O-])cc1O`, the outcome was inactive.

On to `O=C(O)C(F)(F)C(F)(F)C(F)(F)C(F)(F)C(F)(F)C(F)(F)C(F)(F)C(F)(F)Cl`, for which the AC50 is 7.89 µM (active) and the outcome was inactive.

For `O=C(O)C(F)(F)C(F)(F)F`, the result was inactive.

For the compound `N=C(N)C(F)(F)C(F)(F)C(F)(F)C(F)(F)C(F)(F)C(F)(F)C(F)(F)F`, the result was inactive.

Read-out in another experiment: Monokine induced gamma interferon (MIG), CXCL9 (gene 4283)
As to the kind of experiment: BSK_KF3CT_MIG: BioMAP Diversity Plus: KF3CT Assay for Monokine induced gamma interferon (MIG) Biomarker Activity (AID 2284248). The settings on record: primary human keratinocytes with fibroblasts. The method, boiled down:
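KF3CT system: keratinocyte/fibroblast co-culture, 24 h post-dose, MIG by ELISA; activity vs DMSO, positive fitting direction.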
As to `OCCCC(F)(F)C(F)(F)C(F)(F)F`, the result was inactive.

Take `O=C(O)C(F)(F)C(F)(F)OC(F)(F)F`: the result was inactive.

`OCC(F)(F)C(F)(F)C(F)(F)C(F)F`: the outcome was inactive.

As for `O=C(CC(=O)C(F)(F)C(F)(F)F)C(F)(F)F`, the outcome was inactive.

In the case of `O=C(Cl)C(F)(F)C(F)(F)C(F)(F)C(F)(F)C(F)(F)C(F)(F)C(F)(F)C(F)(F)F`, the result was inactive.

With `C=C(C)C(=O)OCC(F)(F)C(F)(F)C(F)(F)F`, the outcome was inactive.

With `FC(F)(F)C(F)(F)C(F)(F)C(F)(F)C(F)(F)C(F)(F)CCS`, the result was inactive.

Take `FC(F)(F)C(F)(F)C(F)(F)C(F)(F)C(F)(F)C(F)(F)C(F)(F)C(F)(F)CCS`: the result was inactive.

For `OCCCC(F)(F)C(F)(F)C(F)(F)C(F)(F)C(F)(F)C(F)(F)C(F)(F)F`, the half-maximal activity concentration (AC50) was 25.7 µM (active) and 54.8 µM (active).

Regarding `CCO[Si](CCC(F)(F)C(F)(F)C(F)(F)C(F)(F)C(F)(F)C(F)(F)F)(OCC)OCC`, the result was inactive.

Consider `FC(F)(F)C(F)(F)C(F)(F)CI`, for which the result was inactive.

In the case of `O=S(=O)(O)C(F)(F)C(F)(F)C(F)(F)C(F)(F)C(F)(F)C(F)(F)C(F)(F)F`, the result was inactive.

With `O=C(O)C(F)(F)C(F)(F)C(F)(F)C(F)(F)F`, the outcome was inactive.

In the case of `O=C(O)C(F)(F)C(F)(F)C(F)(F)F`, the outcome was inactive.

As for `FC(F)(F)C(F)(F)C(F)(F)C(F)(F)C(F)(F)C(F)(F)C(F)(F)C(F)(F)F`, the result was inactive.

On to `FC(F)(F)C(F)(F)C(F)(F)C(F)(F)CCI`, for which the outcome was inactive.

With `O=S(=O)(OCC(F)F)C(F)(F)F`, the outcome was inactive.

As to `CCCCCCCCC(F)(F)C(F)(F)C(F)(F)C(F)(F)C(F)(F)C(F)(F)F`, the outcome was inactive.

As to `C=CC(F)(F)C(F)(F)C(F)(F)C(F)(F)C(F)(F)C(F)(F)C(F)(F)C(F)(F)F`, the outcome was inactive.

Regarding `COC(=O)CCC(F)(F)C(F)(F)C(F)(F)C(F)(F)F`, the outcome was inactive.

As to `CC(C)(C)C(=O)CC(=O)C(F)(F)C(F)(F)C(F)(F)F`, the outcome was inactive.

Take `FC(F)(F)C(F)(F)CNCC(F)(F)C(F)(F)F`: the result was inactive.

On to `O=P(O)(O)OCCC(F)(F)C(F)(F)C(F)(F)C(F)(F)C(F)(F)C(F)(F)F`, for which the outcome was inactive.

As for `FC1CC(F)(F)C(F)(F)C1(F)F` (stereo not drawn), the outcome was inactive.

Regarding `FC(F)(F)C(F)(F)C(F)(F)N(C(F)(F)C(F)(F)C(F)(F)F)C(F)(F)C(F)(F)C(F)(F)F`, the result was inactive.

For the compound `OCC(F)(F)C(F)(F)C(F)(F)C(F)(F)C(F)(F)C(F)F`, the result was inactive.

For the compound `C=CC(=O)OCC(F)(F)C(F)(F)C(F)(F)C(F)(F)COC(=O)C=C`, the concentration at half-maximal activity (AC50) is 21.5 µM (active) and 29.6 µM (active).

For the compound `O=C(O)C(F)(F)C(F)(F)C(F)(F)C(F)(F)C(F)(F)C(F)(F)C(F)(F)C(F)(F)Cl`, the AC50 is 45.7 µM (active) and 54.2 µM (active).

Turning to `O=C(O)C(F)(F)C(F)(F)F`, the outcome was inactive.

As for `N=C(N)C(F)(F)C(F)(F)C(F)(F)C(F)(F)C(F)(F)C(F)(F)C(F)(F)F`, the result was inactive.
